Screening data deposited in PubChem BioAssay by National Center for Advancing Translational Sciences (NCATS).
In the library only some 21% were active in any assay of this set; here they are far more common.
Pf growth 96h: inhibits malaria parasite growth, 96 h | 320,000 tested, 6.9% active | AID 504834 | P. falciparum luciferase reporter growth, 96 h | Potency, µM (doses to about 28.7 µM), without a hit: at the top dose activity change, negative = inhibition, most hits filed as inhibitors; note: potency is the fitted concentration of half-maximal effect; % is set by controls: 0 for no effect and ±100 for the full control effect
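Two-generation exposure (96 h) targets delayed-death phenotype. Reporter parasites carrying integrated firefly luciferase, in red cells at 2% hematocrit and 0.05% parasitemia final, kept at 37 C, 5% CO2; luminescence loss indicates inhibition.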
Pf growth 48h: inhibits P. falciparum growth in the first generation, 48 h | Potency, µM (top dose mostly 28.7 µM), for inactives: top-dose activity change, negative = inhibition, actives largely listed as inhibitors | P. falciparum luciferase growth in erythrocytes, 48 h | 310,000 tested, 5.9% active; note: potency is the fitted concentration of half-maximal effect; % is set by controls: 0 for no effect and ±100 for the full control effect
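Here the parasites carry a stable luciferase gene and grow inside erythrocytes in Albumax-based RPMI medium with compound for one erythrocytic cycle. Activity is scored as loss of luminescent signal.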
Shiga inhibitor: inhibitors of Shiga toxin in Vero cells; inhibition, % at 38.7 µM; 290,000 tested, 9.2% active; AID 2315; Vero cells, Shiga toxin protein synthesis inhibition reporter; in the data active = inhibition mostly above about 28%, no sharp cut-off; inactive = mostly below about 43%; note: 0% is about no effect
CHX counter: affects cycloheximide protein synthesis inhibition readout, counter-screen | cell reporter, cycloheximide protein synthesis inhibition counterscreen | max response, % | 300,000 tested, 12% active; in the data active = max response mostly above about 13%, no sharp cut-off; inactive = mostly below about 14%; note: read at 38.3 µM for the half of the compounds with a filed dose; 0% is about no effect
HCMV inh: human cytomegalovirus inhibition; HFF cells, HCMV-luciferase reporter, 72 h; active compounds read low; activity change, negative = inhibition, % at 57.5 µM; 410,000 tested, 4.5% active; in the data active = activity change below about -60%; inconclusive = no clear call, values can overlap the other calls; inactive = above about -39%; note: % is set by controls: 0 for no effect and ±100 for the full control effect
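Cell-based, HFFs, 1000 cells/well, 16 h 37C; cpds in DMSO + HCMV-luc, MOI 1 PFU/cell; 72 h 37C; OneGlo luminescence after 5 min RT; norm. to buffer vs Salinomycin 10uM.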
HCV inhibitor: blocks hepatitis C virus | Potency, µM (series often up to 41.8 µM), for inactives: top-dose activity change, negative = inhibition, usual class: inhibitors | Huh7.5.1 HCVcc-Cre infection, luciferase reporter, 44 h | 340,000 tested, 3.4% active; note: potency is the fitted concentration of half-maximal effect; % is set by controls: 0 for no effect and ±100 for the full control effect
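Cells seeded at 1,000/well and cultured 4 h, then compounds added followed by HCVcc-Cre virus (~0.5 moi). After 44 h further culture, luciferase substrate was added, plates held 15 min at room temperature, and luminescence read for 15 sec.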
* marks the source's active call; other numbers are inactive results; ? = inconclusive; · = no result shown; + = active, no number; [ ] = remark or other dose. Unless noted, calls come from the whole dose curve; as a rule, active = well fitted inhibition curve with a large enough effect; inconclusive = small, poorly fitted or top-dose-only effect, or another doubt; inactive = no such curve, though single readings can be large or run the other way.

SMILES	Pf growth 96h	Pf growth 48h	Shiga inhibitor	CHX counter	HCMV inh	HCV inhibitor
O=C(COC(=O)c1ccccc1)NCCC1=CCCCC1	28%	17%	13	14*	37	11%
O=C(CN1C(=O)NC(Cc2c[nH]c3ccccc23)C1=O)NCC(F)(F)F (configuration not stated)	5%	0%	-15	-9	37	20%
CCOC(=O)Cc1csc(SCC(=O)c2c(N)n(CC(C)C)c(=O)n(C)c2=O)n1	6%	?	18	-5	-3	7.9µM*
CCOc1ccccc1C(=O)Nc1c(C(=O)Nc2ccc(F)cc2)oc2ccccc12	·	·	·	·	-62*	·
CCOC(=O)c1c(C)[nH]c(C)c1S(=O)(=O)N1CCC(C(=O)Nc2ccccc2CC)CC1	·	·	·	·	-7	·
CC(C)N1CCN(c2ccc(OCC3COC(Cn4cncn4)(c4ccc(Cl)cc4Cl)O3)cc2)CC1 (configuration not stated)	·	·	·	·	-16	?
COc1cc(NC(=O)c2cc3nc(C)cc(C)n3n2)c(OC)cc1Cl	16%	106%	62*	53*	35	?
O=C(CCl)N(Cc1ccccc1)c1ccccc1	?	10µM*	6	26*	-98*	5µM*
O=C(Nc1ccno1)Nc1ccc(Cl)cc1Cl	30%	11%	6	11*	31	?
CCOc1ccccc1CNC(=O)c1ccc2c(c1)nc1n2CCCCC1	·	·	·	·	-68*	·
CCc1ccc(C(=O)NC(=S)Nc2ccc3c(c2)OCCO3)cc1	8.3µM*	183%	72*	41*	18	?
Nc1cccc(-c2cnc3ccccc3n2)c1	-13%	213%	63*	64*	193	-9%
CCOCCn1c(N2CCCN(C)CC2)nc2ccccc21	?	0%	·	·	·	·
COc1ccc2oc(=O)c(C(=O)NCc3ccco3)cc2c1	13%	15%	85*	25*	6	-7%
C=C[C@@H]1[C@@H](C)[C@H](C)C(=O)C([C@H](O)C(C)C)[C@@H]1C (some centres not stated)	·	·	-8	-4	·	·
O=C(CSc1ccccc1)N1CCN(c2ccccn2)CC1	32%	9%	30	15*	-12	-12%
CC(=NNC(=S)N1CC2CCC(CC2)C1)c1cccc(C)n1	·	·	·	·	-83*	?
CC1Cc2ccccc2N1C(=O)COC(=O)c1ccco1 (configuration not stated)	·	·	·	·	9	·
CCC(C)[C@H]1CNC(=O)C(=O)N1CCCCC1CCCCC1 (some centres not stated)	·	·	·	·	19	·
CCOC(=O)C1(CC2CC2)CCN(Cc2cnc(-c3ccc(OC)cc3)nc2)CC1	?	?	11	-2	-62*	?
COc1cc(C(=O)NC2CCCc3ccccc32)cc(OC)c1OC (configuration not stated)	?	?	2	2	50	?
O=C(NCc1cccnc1)C(=O)Nc1ccc2c(c1)OCO2	?	55%	28	18*	18	31%
Cc1ccc(C)c(CN2C(=O)CSc3ccc(C(=O)NCc4ccc(F)cc4)cc32)c1	·	·	·	·	9	·
CC1(Cc2cccc(C(N)=O)c2)C(=O)Nc2c(Cl)cccc21 (configuration not stated)	·	·	·	·	78	·
COc1ccc(CNC(=O)CN2C(=O)CCn3nc(-c4ccccc4)cc32)c(OC)c1	·	·	·	·	6	·
SMILES	Pf growth 96h	Pf growth 48h	Shiga inhibitor	CHX counter	HCMV inh	HCV inhibitor
CC(C)NC(=O)Nc1ccc2c(c1)C(=O)N([C@H](C)CO)C[C@@H](C)[C@@H](CN(C)C(=O)NC1CCCCC1)O2	·	·	·	·	17	-24%
CCOc1ccc(CCNC(=O)c2ccc(Nc3nc4ccccc4n4nnnc34)cc2)cc1OCC	·	·	·	·	-26	·
CCN(CC)C(=O)c1cc(C(C)(C)C)c(O)c(C(C)(C)C)c1	10µM*	?	-7	-4	-18	?
Cc1ccc2cc(/C=N/Nc3nc4ccccc4[nH]3)c(Cl)nc2c1	?	0.74µM*	93*	55*	5	1%
O=C(CCN1C(=O)/C(=C/c2ccccc2)SC1=S)N[C@@H](CO)Cc1ccccc1	13µM*	1%	-9	-10	?	?
CC(CCc1ccccc1)NCC(O)c1ccc(O)c(C(N)=O)c1 (configuration not stated)	?	13µM*	5	-3	-31	0%[8.37 µM]
Cc1ccnc2nc(C(=O)OCC(=O)N3CC(C)CC(C)C3)nn12 (configuration not stated)	30%	-24%	·	·	-15	5%
COc1ccccc1N(Cc1ccccc1)S(=O)(=O)c1cccc(C(=O)O)c1	-21%	-3%	2	-2	0	5%
CC(C)COc1ccc(C(=O)Nc2cc(-c3ccccc3)no2)cc1	·	·	·	·	42	·
Cc1ccc2c(c1)N(CC(=O)NCCCN1CCOCC1)C(=O)C(C(C)C)O2 (configuration not stated)	24%	0%	·	·	-16	-4%
COc1ccc(CNc2ncnc3onc(-c4ccc(F)cc4)c23)cc1	·	·	·	·	-14	·
CCOc1ccc(NC(=O)c2cnccn2)cc1	27%	101%	18*	18*	86	0%
Cc1cccc(C)c1-n1ncc(C(=O)O)c1C1CCN(C(=O)OC(C)(C)C)CC1	·	·	·	·	8	·
C=CCn1c(SCc2n[nH]c(=S)n2-c2ccccc2)nnc1-c1ccccc1	6.6µM*	-13%	32	2	8	-2%
Cc1ccc(CNc2ncnc3ccc(-c4c(C)noc4C)cc23)cc1	·	·	25	13	·	·
CCn1c(C(=O)N2CCCC(C(=O)NCCCc3ccccc3)C2)cc2sccc21 (configuration not stated)	?	?	-2	4	-70*	?
Cc1[nH]c2ccc(C(=O)NCCCN3CCOCC3)cc2c1C	?	13%	-6	2	31	6%
Cc1ccc(CN2CCCCC2C(=O)Nc2ccc(Oc3cccnc3)cc2)o1 (configuration not stated)	?	0%	-5	13	-33	?
CCOc1ccc(C(=O)Nc2cc(C)ccn2)cc1	2%	145%	-5	3	-65*	-11%
Cc1cc(N2CCOCC2)nc2ccccc12	?	35%	49*	15*	12	?
COc1ccc(-c2noc(CCC(=O)N(C)c3cc(Cl)ccc3OC)n2)cc1	·	·	·	·	-24	·
Cc1cc(C)nc(/N=C(\N)Nc2ccc(SC(F)F)cc2)n1	13µM*	12µM*	-2	6	?	?
CCCCCCCCCCCCCCCCCC(=O)OC[C@@H](O)[C@H]1OC[C@H](O)[C@H]1O	13%	-4%	·	·	·	·
CCOc1cc(C(=O)Nc2cc(C)ccn2)cc(OCC)c1OCC	?	51%	14	7	-95*	?
Cc1ccc(-c2csc3nc(SCC(N)=O)n(Cc4ccccc4)c(=O)c23)cc1	10%	13µM*	-15	-2	-28	?
